Assay results as given in PubChem BioAssay (NCATS).
Records with an inconclusive call do not appear. Where a call stands in place of a potency, no number is given. Active and inactive are the calls of the source. The call rests on the fitted dose curve; in most records, active means well fitted cell-killing curve with a large enough effect; inconclusive means small, poorly fitted or top-dose-only effect; inactive means flat fitted curve, though single readings scatter.

test: Cell Viability - LYMP2-011 (AID 969); conditions: LYMP2-011 lymphoblastoid cells viability; series mostly up to 92.2 µM;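 further: cells exposed to compound for 24 hours; nearly all actives have a fitted effect of over 60% in size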
Summary of the method: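 2500 cells/well in complete medium, compound-treated 24 h at 37 C. Viability read as intracellular ATP by CellTiter-Glo luminescence after 30 min at room temperature. AC50 from Hill fits of qHTS concentration-response data.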
Potency means the concentration at half of the fitted maximal effect.

Row | SMILES | Potency
1 | CCCCOC(=O)c1ccc(O)cc1 | inactive
2 | COc1ccccc1O | inactive
3 | CCCCCCCCCCCCOS(=O)(=O)O | inactive
4 | Cc1cc(CC(=O)O)n(C)c1C(=O)c1ccc(Cl)cc1 | inactive
5 | NCCNCCNCCN | inactive
6 | NC(=O)c1ncn([C@@H]2O[C@H](CO)[C@@H](O)[C@H]2O)n1 | inactive
7 | Nc1ccc(S(=O)(=O)Nc2nccs2)cc1 | inactive
8 | Cc1c(O)cccc1C(=O)N[C@@H](CSc1ccccc1)[C@H](O)CN1C[C@H]2CCCC[C@H]2C[C@H]1C(=O)NC(C)(C)C | 50.1 µM (active)
9 | CC12CCC(CC1)C(C)(C)O2 | inactive
10 | Oc1cccc(O)c1 | inactive
11 | NCCNCCNCCNCCN | inactive
12 | Cc1cc2nc3c(=O)[nH]c(=O)nc-3n(C[C@H](O)[C@H](O)[C@H](O)CO)c2cc1C | inactive
13 | O=C1O[C@H]([C@@H](O)CO)C(O)=C1O | inactive
14 | CC1(C)[C@@H]2CC[C@@]1(C)C(=O)C2 | inactive
15 | O=C1c2c(O)cccc2Cc2cccc(O)c21 | inactive
16 | [Cl][In]([Cl])[Cl] | inactive
17 | C[C@]12C[C@H](O)[C@H]3[C@@H](CCC4=CC(=O)CC[C@@]43C)[C@@H]1CC[C@@H]2C(=O)CO | inactive

test: Cell Viability - LYMP2-013 (AID 970); conditions: LYMP2-013 lymphoblastoid cells viability; series mostly up to 92.2 µM; further: nearly all actives have a fitted effect of over 55% in size
Summary of the method: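 Human lymphoblastoid LYMP2-013 cells, 2500/well, treated 24 h at 37 C in complete medium; viability as intracellular ATP by CellTiter-Glo luminescence after 30 min. AC50 from Hill fits of qHTS concentration-response.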

Row | SMILES | Potency
18 | CCCCOC(=O)c1ccc(O)cc1 | inactive
19 | COc1ccccc1O | inactive
20 | CCCCCCCCCCCCOS(=O)(=O)O | inactive
21 | NC(=O)N/N=C/c1ccc([N+](=O)[O-])o1 | inactive
22 | Cc1cc(CC(=O)O)n(C)c1C(=O)c1ccc(Cl)cc1 | inactive
23 | NCCNCCNCCN | inactive
24 | NC(=O)c1ncn([C@@H]2O[C@H](CO)[C@@H](O)[C@H]2O)n1 | inactive
25 | Nc1ccc(S(=O)(=O)Nc2nccs2)cc1 | inactive
26 | Cc1c(O)cccc1C(=O)N[C@@H](CSc1ccccc1)[C@H](O)CN1C[C@H]2CCCC[C@H]2C[C@H]1C(=O)NC(C)(C)C | 50.1 µM (active)
27 | CC12CCC(CC1)C(C)(C)O2 | inactive
28 | Oc1cccc(O)c1 | inactive
29 | NCCNCCNCCNCCN | inactive
30 | Cc1cc2nc3c(=O)[nH]c(=O)nc-3n(C[C@H](O)[C@H](O)[C@H](O)CO)c2cc1C | inactive
31 | O=C1O[C@H]([C@@H](O)CO)C(O)=C1O | inactive
32 | CC1(C)[C@@H]2CC[C@@]1(C)C(=O)C2 | inactive
33 | O=C1c2c(O)cccc2Cc2cccc(O)c21 | inactive
34 | [Cl][In]([Cl])[Cl] | inactive
35 | C[C@]12C[C@H](O)[C@H]3[C@@H](CCC4=CC(=O)CC[C@@]43C)[C@@H]1CC[C@@H]2C(=O)CO | inactive
